In the supplement of paper PMC6555819:

test system: PXR:RXRa (NR concentration 270 nM, RXRa partner concentration 90 nM); assay: PBM binding z-score (relative to random genomic background probes); higher = stronger binding; sequences stand for … in GC…GCGATTGACAGCGTAGAATGAAGG
In short: (§1)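 Binding z-scores were set against random background probes. The data came from custom Agilent 4×180K protein-binding microarrays carrying double-stranded probes with 34-nt variable regions, incubated 1 h with ligand-free nuclear receptor dimers. Partner-specific antibodies detected binding, and scanned fluorescence was regression-normalized.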

| Sequence | PBM binding z-score |
| --- | --- |
| CCTCGGAGGACAACAGGAGGTCAGAGTTGCCAGA | 2.36 |
| TCTTGTAGATCAATAGAGGTTAACAAAGTGCGCT | 3.82 |
| GCTGCTAGGTCAACTGATGGTCAGCCAAAGCTCG | 1.39 |
| ACTAGCAGGCCCAGGGTCACTCAAGATTAGTCCG | 2.4 |
| TCTGCTAGGTCAGTTGGTGAGCTAACGAGCTGCC | -0.0879 |
| TCTGGGAGGACACGAAGGTCAGAGCTTTCCAGAG | 1.99 |
| ATCGAAAGGTCGTTAGGTGAGTATACAGAAAGGC | 2.9 |
| GCTTACGGGTCAAAGGTTATAGGATGAATAGAAT | 6.34 |
| TCTGCTAGGTCAACGCTGGTCAGCTAATCTGCTA | 2 |
| TTACCAAGGTGATCTGAGGTCGTTGATCCAACTC | 5.06 |
| CAGCCGAGGTCAGGGCCAGTATAGGAGGAACGTT | 3.5 |
| CCTCTGAGGACAGAAGGTCAGAGCTGTCCGCTTT | 1.95 |
| TAGCCTAGGTCATTGAGCCAGTATAGTACGCATC | 1.53 |
| AATACAGGGTCATCGTAGGCTAGAGTACGCACAG | 4.52 |
| TTACCAAGGTGAAAGGTCGATGATGCACGCCTTG | 3.08 |
| AAAGACAGGTGATGAAGGTAACTCAGGCTATCAT | 0.0948 |
| CCTAGCAGGCCAATCTGGGTCAATCAAGGCTTGA | 0.743 |
| TCTATTAGTTGAAGGGCAGCCGACGAGTCCGTTT | 0.654 |

test system: PXR homodimer (NR concentration 270 nM); assay: as above
In short: as §1

| Sequence | PBM binding z-score |
| --- | --- |
| CAGCCTAGGTCAAGGCCAGTATAGGAGGAACGTT | -0.176 |
| AGAATGAGGTTAAGATCAGGGTAACAGAATACAT | 0.602 |
| GGAACGAGGGCATTCGAGTTAATAGCATGGCGAT | 0.437 |
| TCTAGTTGGTCACGAAGGTCACACACGACGGGTA | 1.05 |
| AATACAGGGTCATCGTAGGACAGAGTACGCACAG | 0.871 |
| CCTACTGGGACACGAAAGGTCATTGATTCAGTGA | 2.47 |
| ATCTCTAGATAACAAGTTCAGTGAAAGAGAGGAC | 1.72 |
| TAGCCTCGGTCATGGGCCAGTATACCACGCGAAC | -0.497 |
| AGAATGAGGTTACCAAGGATCAGGGAAACGCTTG | 0.0221 |
| CCTACCAGGCCAATCTGGGTCACTCAAGGCTTGA | 0.0886 |
| TCTCGGAGGAGACGAAAGGTCAGAGCTCGACATC | -0.0245 |
| AGTCGAAGTTCACTAGGTAACGTAAGATTCAGCT | 1.18 |
| CGTCAAAGTTCAACTAAGATAACGTAAAGCACGC | 3.71 |
| TAGCCTAGGTCATTGGGCCAGTACAGTACGCATC | -0.112 |
| CGAAATAGGTCAGAACAGGACAGTGAAGGATGAT | 0.395 |
| CCTGCTAGGTCATGGTCAACTAATCTACAGTATG | -0.415 |
| CCTACTGGGCCAAGGACATTGATCAGTCAAAGCA | -0.0775 |
| CATCCAAGGTCAATGCTAGGTCAGTGAAAGCATT | 1.76 |
| AGTCAAAGTTCATCTCGGTAACGTAAGATATGCT | 4.44 |
| GCTTGTTGATCAAGGTTAAGAAAGACTAAGCTAA | -0.694 |

| Sequence | PBM binding z-score |
| --- | --- |
| AGTCAAAGTTCAGAACGAGGTAACGTAAAGCACG | 1.5 |
| CCTACTGGACCAAAGGTCATTGATTCCAATGCTC | 3.17 |
| CCTCGGAGGACAACAGGAGGTCAGAGTTGCCAGA | 1.11 |
| TCTTGTAGATCAATAGAGGTTAACAAAGTGCGCT | 0.45 |
| GCTGCTAGGTCAACTGATGGTCAGCCAAAGCTCG | -0.698 |
| ACTAGCAGGCCCAGGGTCACTCAAGATTAGTCCG | 0.0496 |
| TCTGCTAGGTCAGTTGGTGAGCTAACGAGCTGCC | -1.19 |
| TCTGGGAGGACACGAAGGTCAGAGCTTTCCAGAG | 0.818 |
| ATCGAAAGGTCGTTAGGTGAGTATACAGAAAGGC | 0.99 |
| GCTTACGGGTCAAAGGTTATAGGATGAATAGAAT | 0.559 |
| TCTGCTAGGTCAACGCTGGTCAGCTAATCTGCTA | -1.26 |
| TTACCAAGGTGATCTGAGGTCGTTGATCCAACTC | 1.41 |
| CAGCCGAGGTCAGGGCCAGTATAGGAGGAACGTT | 0.241 |
| CCTCTGAGGACAGAAGGTCAGAGCTGTCCGCTTT | -0.313 |
| TAGCCTAGGTCATTGAGCCAGTATAGTACGCATC | -0.111 |
| AATACAGGGTCATCGTAGGCTAGAGTACGCACAG | 0.956 |
| TTACCAAGGTGAAAGGTCGATGATGCACGCCTTG | -0.143 |
| AAAGACAGGTGATGAAGGTAACTCAGGCTATCAT | 0.956 |
| CCTAGCAGGCCAATCTGGGTCAATCAAGGCTTGA | -0.691 |
| TCTATTAGTTGAAGGGCAGCCGACGAGTCCGTTT | 0.958 |

test system: RARa:RXR (NR concentration 270 nM, RXRa partner concentration 90 nM); assay: as above
In short: as §1

| Sequence | PBM binding z-score |
| --- | --- |
| CAGCCTAGGTCAAGGCCAGTATAGGAGGAACGTT | 1.93 |
| AGAATGAGGTTAAGATCAGGGTAACAGAATACAT | 2.85 |
| GGAACGAGGGCATTCGAGTTAATAGCATGGCGAT | 0.742 |
| TCTAGTTGGTCACGAAGGTCACACACGACGGGTA | 4.14 |
| AATACAGGGTCATCGTAGGACAGAGTACGCACAG | 4.82 |
| CCTACTGGGACACGAAAGGTCATTGATTCAGTGA | 4.98 |
| ATCTCTAGATAACAAGTTCAGTGAAAGAGAGGAC | 0.0962 |
| TAGCCTCGGTCATGGGCCAGTATACCACGCGAAC | 0.0375 |
| AGAATGAGGTTACCAAGGATCAGGGAAACGCTTG | 2.01 |
| CCTACCAGGCCAATCTGGGTCACTCAAGGCTTGA | 1.66 |
| TCTCGGAGGAGACGAAAGGTCAGAGCTCGACATC | 4.57 |
| AGTCGAAGTTCACTAGGTAACGTAAGATTCAGCT | 0.939 |
| CGTCAAAGTTCAACTAAGATAACGTAAAGCACGC | 4.27 |
| TAGCCTAGGTCATTGGGCCAGTACAGTACGCATC | 2.12 |
| CGAAATAGGTCAGAACAGGACAGTGAAGGATGAT | 1.87 |
| CCTGCTAGGTCATGGTCAACTAATCTACAGTATG | 2.94 |
| CCTACTGGGCCAAGGACATTGATCAGTCAAAGCA | -0.237 |
| CATCCAAGGTCAATGCTAGGTCAGTGAAAGCATT | 5.95 |
| AGTCAAAGTTCATCTCGGTAACGTAAGATATGCT | 3.65 |
| GCTTGTTGATCAAGGTTAAGAAAGACTAAGCTAA | 0.658 |

| Sequence | PBM binding z-score |
| --- | --- |
| AGTCAAAGTTCAGAACGAGGTAACGTAAAGCACG | 2.94 |
| CCTACTGGACCAAAGGTCATTGATTCCAATGCTC | 5.95 |
| CCTCGGAGGACAACAGGAGGTCAGAGTTGCCAGA | 2.64 |
| TCTTGTAGATCAATAGAGGTTAACAAAGTGCGCT | 2 |
| GCTGCTAGGTCAACTGATGGTCAGCCAAAGCTCG | 2.93 |
| ACTAGCAGGCCCAGGGTCACTCAAGATTAGTCCG | 2.75 |
| TCTGCTAGGTCAGTTGGTGAGCTAACGAGCTGCC | 0.102 |
| TCTGGGAGGACACGAAGGTCAGAGCTTTCCAGAG | 2.19 |
| ATCGAAAGGTCGTTAGGTGAGTATACAGAAAGGC | 3.2 |
| GCTTACGGGTCAAAGGTTATAGGATGAATAGAAT | 8.36 |
| TCTGCTAGGTCAACGCTGGTCAGCTAATCTGCTA | 2.35 |
| TTACCAAGGTGATCTGAGGTCGTTGATCCAACTC | 2.02 |
| CAGCCGAGGTCAGGGCCAGTATAGGAGGAACGTT | 4.36 |
| CCTCTGAGGACAGAAGGTCAGAGCTGTCCGCTTT | 2.59 |
| TAGCCTAGGTCATTGAGCCAGTATAGTACGCATC | 2.18 |
| AATACAGGGTCATCGTAGGCTAGAGTACGCACAG | 4.85 |
| TTACCAAGGTGAAAGGTCGATGATGCACGCCTTG | 4.99 |
| AAAGACAGGTGATGAAGGTAACTCAGGCTATCAT | 0.223 |
| CCTAGCAGGCCAATCTGGGTCAATCAAGGCTTGA | 2.06 |
| TCTATTAGTTGAAGGGCAGCCGACGAGTCCGTTT | 0.447 |
